DT40 TDP1 CPT: qHTS for Inhibitors of human tyrosyl-DNA phosphodiesterase 1 (TDP1): qHTS in cells in presence of CPT; actives 12% (n = 420,000); chicken DT40 Tdp1-/-;hTDP1 cells + 20 nM CPT, ATP luminescence, 48 h; Potency, µM (highest dose often 46.2 µM), for the others: top-dose activity change, negative = growth inhibition, actives largely listed as inhibitors; further: nearly all actives have a fitted effect of over 55% in size
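Chicken DT40 Tdp1-/- cells complemented with human TDP1, 400 cells/well, exposed to compounds plus 20 nM camptothecin for at least 48 h at 37 C; viability read as ATP content by CellTiter-Glo luminescence.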
Gal4-VP16 FLuc: VP16 counterscreen qHTS for inhibitors of ROR gamma transcriptional activity; Potency, µM (top dose mostly 53.6 µM), for the others: at the highest dose activity, negative = inhibition, actives largely listed as inhibitors; Drosophila S2 Gal4-VP16 UAS-luciferase, luminescence, 20 h; actives 3.5% (n = 310,000);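 further: Gal4-VP16 expression switched on by copper sulfate through the metallothionein promoter; nearly all actives have a fitted effect of over 50% in size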
TDP1 cell noCPT: qHTS for Inhibitors of human tyrosyl-DNA phosphodiesterase 1 (TDP1): qHTS in cells in absence of CPT; Potency, µM (doses to about 46.2 µM), without a hit: at the highest dose activity change, negative = growth inhibition, actives largely listed as inhibitors; DT40 Tdp1-/- hTDP1 cells, no CPT, ATP luminescence, 48 h; actives 15% (n = 420,000); further: nearly all actives have a fitted effect of over 55% in size
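No-CPT arm: Tdp1-/-;hTDP1 DT40 cells (400/well) plus compounds, incubated ≥48 hr at 37 °C. Readout CellTiter-Glo luminescence.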
TDP1 inh: qHTS Assay for Inhibitors of Tyrosyl-DNA Phosphodiesterase (TDP1). Tyrosyl-DNA phosphodiesterase 1 (Homo sapiens), Q9NUW8. recombinant TDP1, AlphaScreen DNA substrate cleavage. Potency, µM (highest dose often 130 µM), for the others: top-dose activity change, negative = inhibition, most hits filed as inhibitors. actives 0.28% (n = 350,000); further: nearly all actives have a fitted effect of over 40% in size
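Here, a 5' biotin and 3' phosphotyrosine-FITC DNA oligonucleotide reports Tdp1 activity: intact substrate bridges AlphaScreen beads, while cleavage leaves a 3' phosphate and drops signal. All incubations at room temperature.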
RORgamma inh: qHTS for inhibitors of ROR gamma transcriptional activity; Drosophila S2 Gal4-RORgamma UAS-luciferase reporter, 20 h; Potency, µM (titrated, usually from 53.6 µM), inactives show at the top dose activity change, negative = inhibition, usual class: inhibitors; actives 5.4% (n = 310,000); AID 2551, 2010; Nuclear receptor ROR-gamma (Mus musculus), P51450; further: nearly all actives have a fitted effect of over 60% in size
Target sequence (P51450 whole entry, looked up, the tested form may be a part): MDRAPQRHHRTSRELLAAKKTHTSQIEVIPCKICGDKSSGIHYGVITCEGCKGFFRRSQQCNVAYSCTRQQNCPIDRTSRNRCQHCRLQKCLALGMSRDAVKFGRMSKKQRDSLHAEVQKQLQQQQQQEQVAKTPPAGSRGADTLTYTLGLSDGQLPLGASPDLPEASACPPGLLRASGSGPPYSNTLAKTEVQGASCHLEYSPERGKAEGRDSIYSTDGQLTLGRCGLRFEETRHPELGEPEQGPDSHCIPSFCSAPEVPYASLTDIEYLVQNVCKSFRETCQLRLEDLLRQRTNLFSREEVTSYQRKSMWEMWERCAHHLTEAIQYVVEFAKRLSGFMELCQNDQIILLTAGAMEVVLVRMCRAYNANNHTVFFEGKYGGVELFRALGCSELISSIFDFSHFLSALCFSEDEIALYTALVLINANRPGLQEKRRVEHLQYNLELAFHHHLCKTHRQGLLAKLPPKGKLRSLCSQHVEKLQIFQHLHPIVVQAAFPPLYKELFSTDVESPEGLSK
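Luminescence from a UAS-regulated Photinus luciferase reporter in stably transfected Drosophila Schneider cells is measured; decreased signal marks ROR gamma inhibition. Fusion expression is induced by 700 uM copper sulfate for 20 hr.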
Numbers without * were called inactive; ? = inconclusive; nt = not tested or not shown; [ ] = dose if it differs, or a comment. Hits are enriched below; roughly 19% of the tested compounds scored in any of these assays. The call rests on the fitted dose curve; in most records, active means well fitted curve in the direction sought with a large enough effect; inconclusive means small, poorly fitted or top-dose-only effect, or another doubt; inactive means no such curve, though single readings can be large; an effect the other way counts as inactive or inconclusive. On the % scale 0 is the no-effect control and ±100 the full control effect; potency means the concentration at half of the fitted maximal effect.

SMILES | DT40 TDP1 CPT | Gal4-VP16 FLuc | TDP1 cell noCPT | TDP1 inh | RORgamma inh
O=c1[nH]c2ccccc2n1C1CCN(C(c2cccs2)c2nnnn2-c2ccc3c(c2)OCCO3)CC1 (centres undefined) | 2.9µM* | nt | 2.3µM* | nt | nt
O=C(NCCSc1c(-c2ccccc2)[nH]c2ccccc12)c1ccc(S(=O)(=O)N2CCOCC2)cc1 | 5.8µM* | nt | 8.2µM* | 6% | nt
CC1=C2[C@@H]3OC(=O)[C@H](C)C3CC[C@@]2(C)C=CC1=O (some centres undefined) | 4% | -5% | -25% | nt | 21%
C[C@H](O)[C@H]1CC[C@H]2[C@@H]3CCC4=CC(=O)CC[C@]4(C)[C@H]3CC[C@]12C | -26% | -12% | -20% | -11% | 32%
CCOC(=O)c1cnc2c(ccc3ccccc32)c1Nc1ccc(N(C)C)cc1 | 15µM* | nt | ? | nt | nt
COc1ccc2c(c1)c(CCN)c(C)n2Cc1ccccc1 | ? | -20% | 21µM* | nt | -34%
CCCCC/C=C\C/C=C\C/C=C\C/C=C\CCCC(=O)NC1CC1 | nt | ? | nt | -7% | ?
COC(=O)C1=C(c2ccc(OCc3ccccc3)cc2)C[C@@H]2CC[C@H]1N2C(=O)NCc1ccccc1C(F)(F)F | 16µM* | nt | 12µM* | nt | nt
Cc1ccc2c(c1)c(C1=c3ccccc3=NC1=O)c(O)n2C | 4.6µM* | 3.5µM* | 2.1µM* | nt | 7.1µM*
CCOc1ccc(CN2C(=O)c3ccccc3Sc3ccc(C(=O)N4CCC5(CC4)OCCO5)cc32)cc1 | 18µM* | nt | ? | 0% | nt
N#Cc1cccc(NC(=O)CSc2nc3c(cc2C#N)N2CCC3CC2)c1 | ? | nt | 16µM* | 3% | nt
COc1ccccc1Cc1c(-c2ccc(C)cc2)nc2cc(C)c(Br)c(C)n12 | 21µM* | nt | 16µM* | nt | nt
CNC(C)CC1CCCCC1 (centres undefined) | -3% | nt | -14% | nt | nt
CC[C@@H](CO)NC(=O)[C@H]1C=C2c3cccc4c3c(cn4C)C[C@H]2N(C)C1 | 8.4µM* | 4% | 13µM* | 11%[56.1 µM] | -4%
CCN1C[C@]2(C)CC[C@H](OC)[C@]34C2[C@H](OC(C)=O)[C@@]2(OCO[C@@]25C[C@H](OC)[C@H]2C[C@]3(O)C5[C@H]2OC)[C@@H]14 | 6% | -10% | 20% | nt | -2%
CN(Cc1cccc(-c2ccncc2)c1)C(=O)Oc1ccc([N+](=O)[O-])cc1 | 21µM* | nt | 16µM* | nt | nt
CCOc1ccccc1NC(=O)NCc1ccc2c(c1)CCN2C(=O)c1ccccc1 | 23µM* | nt | 16µM* | 8% | nt
CCOP(=S)(OCC)O/N=C(\C#N)c1ccccc1Cl | nt | -2% | nt | -10% | -14%
COCCOC(=O)C1=C(C)OC(N)=C(C(=O)OC)C12C(=O)Nc1ccccc12 (centres undefined) | 0% | -3% | -5% | 6% | 2%
c1ccc2cc(CC3=NCCN3)ccc2c1 | 17% | -4% | -16% | -3% | -22%
COc1ccc(N=Cc2c(O)n(CC3CCCO3)c(=O)[nH]c2=O)cc1 (centres undefined) | -8% | -13% | -24% | 3% | 19%
c1ccc2c(c1)CC1CNCc3cccc(c31)S2 (centres undefined) | 6% | -1% | -17% | 4% | 1%
O=C1NC(=O)C(=Cc2ccc(-c3cc(Cl)ccc3[N+](=O)[O-])o2)C(=O)N1 | 16µM* | 10% | ? | -15% | 2%
O=C(Nc1ccc(Oc2ccccc2)cc1)c1ccc(F)c(S(=O)(=O)N2CCN(c3cccc(Cl)c3)CC2)c1 | 1.8µM* | nt | 3.7µM* | 3% | nt
N#CC(C#N)=C(N)c1cccnc1 | 2% | -13%[10 µM] | -12% | 5% | -3%
